TDP-43 yeast inh = inhibitors of TDP-43 toxicity in yeast; Potency, µM (highest dose often 46.1 µM), for the others: at the top dose growth rescue (activation), actives largely listed as activators; actives 1.8% (n = 410,000); TDP-43 expressing yeast growth rescue, BacTiter-Glo, 24 h; also: % of control where 0% means no effect; nearly all actives have a fitted effect of over 50% in size
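Growth rescue of TDP-43-toxic yeast measured as ATP luminescence (BacTiter-Glo). Cells grown to mid-log in raffinose, induced in galactose at OD600=0.02, exposed to compound 24 hr at 30 deg C.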
aSyn rescue = alpha-synuclein toxicity inhibition in yeast; Yeast expressing alpha-synuclein, growth rescue, BacTiter-Glo, 24 h; Potency, µM (top dose mostly 46.1 µM), for the others: at the top dose growth rescue (activation), hits mostly activators; actives 0.14% (n = 370,000); also: % of control where 0% means no effect; nearly all actives have a fitted effect of over 65% in size
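Rescue of yeast growth: cells expressing toxic alpha-synuclein, induced in galactose at OD600 0.02, incubated with compound 24 h at 30 C. ATP luminescence quantified growth; inhibitors of toxicity appear as activators.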
Abeta rescue = compounds reversing amyloid beta toxicity in yeast | yeast expressing A-beta42, growth rescue, OD600, 48 h; response scale: 0% DMSO, 100% iron-clioquinol control | Potency, µM (titrated, usually from 46.1 µM), most hits filed as activators | actives 0.063% (n = 410,000) | AID 1347071; also: nearly all actives have a fitted effect of over 55% in size
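Growth rescue measured by 600 nm absorbance after 48 h yeast culture at 30 C with compound. Values normalized between DMSO and an equimolar ferric chloride plus clioquinol control.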
Mito fusion yeast = mitochondrial division inhibition or fusion activation; S. cerevisiae fusion-defective mutant growth rescue, CellTiterGlo 48 h; Potency, µM (top dose mostly 46.1 µM), without a hit: at the highest dose growth rescue (activation), most hits filed as activators; actives 0.23% (n = 320,000); AID 485298; also: % of control where 0% means no effect; nearly all actives have a fitted effect of over 45% in size
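Growth-rescue viability read-out: after 48 h at the non-permissive 37C in glycerol/ethanol YPEG, yeast mitochondrial fusion mutants are measured by CellTiterGlo luminescence; compounds (23 nl pinned per well) restoring growth score as division inhibitors or fusion activators.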
FUS yeast rescue = suppressors of FUS proteinopathy in yeast. S. cerevisiae FUS-expressing, growth rescue, OD600, 24 h. Potency, µM (titrated, usually from 76.6 µM), actives largely listed as activators. actives 0.24% (n = 390,000);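 also: plate controls were DMSO vehicle for no effect and reference control for full effect; nearly all actives have a fitted effect of over 55% in size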
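Cultures pregrown in 2.5% raffinose medium are shifted to minimal medium containing 2% galactose to express toxic FUS. Compounds are tested at several concentrations. After 24hr at 30C, growth is quantified at 600 nm absorbance.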
Starred values were filed as active, the others as inactive; i = inactive; ? = inconclusive; nt = not tested or not shown; ! = a repeat was not active; [ ] = another dose, or the depositor's remark. Sampled rows, rich in hits. Any-hit rate of the full collection: about 2.2%. Calls follow the shape of the dose curve; as a rule, active = well fitted curve in the direction sought with a large enough effect; inconclusive = small, poorly fitted or top-dose-only effect, or another doubt; inactive = no such curve, though single readings can be large; an effect the other way counts as inactive or inconclusive. Potency is read from the fitted curve at half-maximal effect.

SMILES	TDP-43 yeast inh	aSyn rescue	Abeta rescue	Mito fusion yeast	FUS yeast rescue
Nc1ccc[n+](CC(=O)c2ccc(F)cc2)c1	nt	-64%	nt	nt	nt
COc1ccc(C(=O)NCCSCc2ccccc2C)cc1	?	8%	i	0%	i
CCN(CC)C(=O)c1oc2ccc(S(=O)(=O)N3CCCCCC3)cc2c1C	-10%	2%	i	3%	i
Cc1cc(C(=O)CCl)c(C)n1Cc1ccco1	10µM*	-31%	i	-6%	i
CC(C)(C)OC(=O)NCCCC[C@H](NC(=O)c1[nH]cnc1C(=O)Nc1ccc(Cl)cc1)C(=O)OC(C)(C)C	8%	5%	i	5%	16µM*
COCCCN(Cc1ccco1)C(=O)c1cc2c(s1)-c1ccccc1OC2	22µM*	2%	i	nt	?
O=C(Cn1c(-c2cccs2)cc2ccccc21)N1CCN(c2ccc(Cl)cc2)CC1	9%	nt	i	nt	i
c1ccc(-c2nnc3sc(-c4ccncc4)nn23)cc1	-16%	-6%	i	21%	i
COc1ccc2c(c1)CO[C@H]([C@H](O)COC(C)=O)[C@H]2/C=C/c1ccccc1	nt	nt	nt	nt	i
CCCCCSc1nc2c(c(=O)[nH]c(=O)n2C)n1CC	13µM*	-9%	i	nt	i
COc1ccc(CC(=O)Nc2cc(-c3cn4cccnc4n3)ccc2C)cc1OC	-11%	nt	i	nt	i
Cc1cccc(N2CCN(C(=O)C(C)n3nc(C)n4c(cc5occc54)c3=O)CC2)c1C (stereo not drawn)	22µM*!	6%	i	-4%	i
CC(=O)CSc1nnc2cc(C)c3ccccc3n12	-1%	-4%	i	-3%	i
O=C(NCc1ccco1)c1noc2c1CCCC2	-9%	0%	i	-2%	i
CC1CN(C(=O)CCC(=O)Nc2cc(F)ccc2F)c2ccccc2S1 (stereo not drawn)	11µM*	nt	i	nt	i
NC(=O)N/N=C/C=C/c1ccccc1	4µM*	-19%	i	-1%	i
COc1ccc(CNC(=O)CN2C(=O)CSc3ccc(S(=O)(=O)N4CCC(C)CC4)cc32)cc1	22%	nt	i	nt	?
Cc1nn(-c2ccc(Cl)cc2Cl)c(=O)c2ccccc12	?	21%	i	7%	i
Cc1ccc2c(c1)-c1c(cnn1CC(=O)N1CCN(c3ccccc3F)CC1)CO2	20µM*	nt	i	nt	i
Cc1ccc(C(=O)C2CCN(C(=O)c3ccc(C)cc3)CC2)cc1	15%	-7%	i	14%	i
Oc1c(Cl)cc(Cl)cc1/C=N/NC(=S)NC1CC2C=CC1C2 (stereo not drawn)	-6%[1.82 µM]	1%	?	7%	i
Cc1nn(-c2ccccc2)c2sc(C(=O)O)cc12	?	-22%	i	2%	i
Cc1ccc(C(=O)/C=C/Nc2ccccc2C(N)=O)o1	-5%	11µM*	i	-1%	i
Cc1nc(-n2nc(C)c(Cc3ccccc3Cl)c2C)sc1C(=O)Nc1ccccc1F	5%	nt	i	nt	i
COc1cccc2c1C(=O)c1c(O)c3c(c(O)c1C2=O)C[C@@](O)(C(=O)CO)C[C@@H]3OC1CC(N)C(O)C(C)O1 (stereo partly drawn)	-6%	?	i	nt	nt
SMILES	TDP-43 yeast inh	aSyn rescue	Abeta rescue	Mito fusion yeast	FUS yeast rescue
CCc1ccc(CNC(=O)c2c(C)oc3ncnc(N4CCOCC4)c23)cc1	-6%	nt	i	nt	i
N#Cc1c(NC(NC(=O)c2ccco2)C(=O)c2ccccc2)sc2c1CCCC2 (stereo not drawn)	-5%	3%	i	13µM*	i
CCc1ccc(NC(=O)CN2C(=O)CSc3ccc(S(=O)(=O)N(C)C)cc32)cc1	18%	nt	i	nt	i
COc1cccc(Oc2nnnn2-c2ccccc2)c1	13µM*	nt	i	-8%	i
O=C1CN(c2nc(-c3cccs3)nc3sc4c(c23)CCCC4)CCN1	20%	20%	i	3%	35µM*
COc1cccc(C=C(C(C)=O)C(=O)c2ccccc2)c1	11µM*	?	i	nt	i
